{"source": "paper PMC4552634", "about": "“A New Set of Chemical Starting Points with Plasmodium falciparum Transmission-Blocking Potential for Antimalarial Drug Discovery” (PLoS ONE, 2015)", "note": "The whole screen tested about 13,000 compounds, of which about 3,200 (25%) showed an effect of 50% or more. The list shows a part of the results."}
{"test_system": "P. falciparum stage V gametocytes", "set-up": "BacTiter-Glo ATP luminescence viability of purified stage V gametocytes in 384-well plates, per cent inhibition versus DMSO", "details": "48 h, 5 µM; inhibitor", "units": {"% Inhibition": "%"}}
{"compound": "Cn1cnc(CCNC(=O)c2ccc(-c3ccc(-c4nc5cc(F)ccc5[nH]4)cc3)cc2)c1", "note": "[TCMDC-132491]", "% Inhibition": 5.885}
{"compound": "NC(=O)c1cccc(C(=O)Nc2cccc(-c3cccc(-c4nc5ccccc5[nH]4)c3)c2)c1", "note": "[TCMDC-132194]", "% Inhibition": 0.2723}
{"compound": "c1cc(CN2CCC(CCN3CCCCC3)CC2)cc(-c2cccc(-c3nc4ccccc4[nH]3)c2)c1", "note": "[TCMDC-133920]", "% Inhibition": 106.4}
{"compound": "O=C(NC1CCC(CCN2Cc3cccc(C(F)(F)F)c3C2)CC1)c1cccc(-c2cccnc2)c1", "note": "(stereo not drawn) [TCMDC-139602]", "% Inhibition": -51.73}
{"compound": "Cn1c(Sc2ncnc3sccc23)nc2ccccc21", "note": "[TCMDC-124514]", "% Inhibition": 74.1}
{"compound": "Cc1sc2nc(CSc3ccccc3)nc(N3CCN(CC(=O)N4CCCC4)CC3)c2c1C", "note": "[TCMDC-125052]", "% Inhibition": -14.62}
{"compound": "CCCCCN1CCC(NS(=O)(=O)c2cccc(C(=O)Nc3ccc(Cl)cc3)c2)CC1", "note": "[TCMDC-132806]", "% Inhibition": 32.08}
{"compound": "COc1ccc(-c2cccc(NC(=O)c3ccc(Cl)cc3)c2)cc1CNC(C)C", "note": "[TCMDC-132603]", "% Inhibition": 87.48}
{"compound": "CCCOc1cc(Cc2cnc(N)nc2N)cc(OC)c1OC", "note": "[TCMDC-137661]", "% Inhibition": 3.215}
{"compound": "CCc1cc(COc2ccc(CNCCC(C)C)cc2I)c(OCc2ccccc2)c(COc2ccc(CNCCC(C)C)cc2I)c1", "note": "[TCMDC-137255]", "% Inhibition": 104.7}
{"compound": "O=c1cc(NCCCNC(CNCCc2ccccc2)c2cc(Br)cc(Br)c2)[nH]c2ccccc12", "note": "(stereo not shown) [TCMDC-140370]", "% Inhibition": -71.22}
{"compound": "O=C(Nc1ccccc1Cl)N(Cc1cc(Cl)cc(Cl)c1)CC(O)COc1ccc(Cl)c(F)c1", "note": "(stereo not shown) [TCMDC-141477]", "% Inhibition": 10.95}
{"compound": "Cc1ccc(C)c(Sc2ccc(NC(=O)CN3CCN(C(=O)c4ccco4)CC3)cc2)c1", "note": "[TCMDC-124860]", "% Inhibition": -17.66}
{"compound": "Cc1ccc(Nc2nc3cc(Nc4ccnc(Nc5ccc(CS(C)(=O)=O)cc5)n4)ccc3o2)cc1", "note": "[TCMDC-141799]", "% Inhibition": 11.69}
{"compound": "CCOc1ccc(C(C)NC(=O)C2COc3ccccc3O2)cc1OCC", "note": "(stereo not drawn) [TCMDC-125018]", "% Inhibition": 78.92}
{"compound": "COc1cc2nc(Nc3ccc(Oc4ccccc4)cc3)nc(Nc3ccc(Oc4ccccc4)cc3)c2cc1OC", "note": "[TCMDC-138238]", "% Inhibition": -17.62}
{"compound": "CCN(CC)S(=O)(=O)c1ccc(C(=O)Oc2ccccc2N(Cc2ccc(OC)cc2)C2=NS(=O)(=O)c3ccccc32)cc1", "note": "[TCMDC-125657]", "% Inhibition": 32.63}
{"compound": "Cc1ccc(C(=O)NC2CCN(CCNC(=O)Nc3cc(C)nc4ccccc34)CC2)cc1", "note": "[TCMDC-136172]", "% Inhibition": -7.111}
{"compound": "O=C(Nc1cccc(-c2nn3ccccc3c2-c2ccnc(Nc3ccc(C(=O)N4CCOCC4)cc3)n2)c1)c1c(F)cccc1F", "note": "[TCMDC-135910]", "% Inhibition": -23.59}
{"compound": "CNCC(O)c1cc(Cl)c(Cl)cc1C", "note": "(stereo not shown) [TCMDC-131255]", "% Inhibition": 13.21}
{"compound": "Cc1ccc(O)cc1Nc1ccnc2cc(-c3ccccc3)ccc12", "note": "[TCMDC-138295]", "% Inhibition": -25.3}
{"compound": "COc1ccc(CC(C)CON2C(N)=NC(N)=NC2(C)C)cc1", "note": "(stereo not shown) [TCMDC-131722]", "% Inhibition": 5.106}
{"compound": "Cc1ccc(NC(=O)c2ccc(Cl)cc2)cc1-c1ccc(C(=O)Nc2ccncc2)cc1", "note": "[TCMDC-133698]", "% Inhibition": -1.939}
{"compound": "O=C(c1ccc([N+](=O)[O-])o1)N1CCC(Cc2ccc(C(F)(F)F)cc2)CC1", "note": "[TCMDC-124805]", "% Inhibition": 110.5}
{"compound": "c1ccc2c(CNc3nc(NCC4CCCCC4)nc4nc[nH]c34)cccc2c1", "note": "[TCMDC-131860]", "% Inhibition": -36.72}
{"compound": "O=C(/C=C/c1ccc(Cl)c(Cl)c1)NCCCCCN1CCC(NS(=O)(=O)c2cc(Cl)cc(Cl)c2)CC1", "note": "[TCMDC-135905]", "% Inhibition": 1.117}
{"compound": "Cc1[nH]nc2ccc(-c3cc(OC[C@@H](N)Cc4ccccc4)cnc3-c3ccccc3OCc3cccc(F)c3)cc12", "note": "[TCMDC-136224]", "% Inhibition": -9.479}
{"compound": "O=C(Nc1cccc(Cl)c1)N(CCCn1ccnc1)Cc1csc(-c2ccc(CNCc3ccccc3)cc2)n1", "note": "[TCMDC-141796]", "% Inhibition": 19.94}
{"compound": "O=C(NC1CCN(c2ccnc3ccccc23)C1)c1ccc(OC(F)(F)F)cc1", "note": "(stereo not shown) [TCMDC-133582]", "% Inhibition": -7.681}
{"compound": "CCN(CC)Cc1ccc(OC)c(-c2cc3c(-c4ccc(C(=O)O)c(C(C)C)c4)ccnc3[nH]2)c1", "note": "[TCMDC-135051]", "% Inhibition": 59.03}
{"compound": "COc1ccc(C2CC(=O)C3=C(C2)NC(C)=C(C(=O)OC(C)C)C3c2c(F)cccc2Cl)cc1OC", "note": "(stereo not shown) [TCMDC-124040]", "% Inhibition": 34.34}
{"compound": "COc1ccc2nccc(N3CCC(CCNCc4cc5c(cn4)OCCO5)CC3)c2c1.Cl", "note": "[TCMDC-133537]", "% Inhibition": 9.41}
{"compound": "CO/C(=C\\C=C\\c1cc2cc(Cl)c(Cl)cc2[nH]1)C(=O)NCCCNCCN(C)c1ccccc1", "note": "[TCMDC-139496]", "% Inhibition": 56.16}
{"compound": "COc1ccc(-c2ccc(NC(=O)c3cccc(Cl)c3)cc2)cc1CN1CCN(C)CC1", "note": "[TCMDC-132526]", "% Inhibition": 82.79}
{"compound": "Cc1cc(Nc2ccc(C(C)(C)C)cc2)c2[nH]ncc2n1", "note": "[TCMDC-131536]", "% Inhibition": -25.63}
{"compound": "CC(C)(C)NCCN(Cc1ccc(-c2ccc(C(F)(F)F)cc2)cc1)C(=O)Cn1c(CCc2cccc(F)c2F)nc(=O)c2c1CCC2", "note": "[TCMDC-140979]", "% Inhibition": 113.3}
{"compound": "CC(=O)Nc1nc(C(=O)Nc2ccc(-c3cccc(-c4nc5ccc(C(F)(F)F)cc5[nH]4)c3)cc2)cs1", "note": "[TCMDC-137129]", "% Inhibition": -34.14}
{"compound": "NC(=NCCCCCCCCN=C(N)Nc1ccc(Cl)cc1)Nc1ccc(Cl)cc1", "note": "[TCMDC-131828]", "% Inhibition": 83.63}
{"compound": "O=C(O)CCCN1CCCC(=C(c2ccccc2)c2ccccc2)C1", "note": "[TCMDC-141969]", "% Inhibition": -38.14}
{"compound": "O=C(/C=C/c1ccc(Cl)c(Cl)c1)N1CCC(CN2CCC(Cc3c[nH]c4ccccc34)CC2)CC1", "note": "[TCMDC-140143]", "% Inhibition": -20.89}
{"compound": "O=C(Nc1ccccc1)Nc1cccc(-c2cccc(-c3nc4ccc(F)cc4[nH]3)c2)c1", "note": "[TCMDC-133154]", "% Inhibition": -14.02}
{"compound": "Cn1c(N)c(C(=O)CSc2nnc(-c3cccs3)n2Cc2ccccc2)c(=O)n(C)c1=O", "note": "[TCMDC-124496]", "% Inhibition": -5.537}
{"compound": "O=C(Nc1cccc(F)c1)NC1CCN(c2ccnc3cc(Cl)ccc23)CC1", "note": "[TCMDC-133569]", "% Inhibition": -8.116}
{"compound": "CC(=O)Nc1ccc(C(=O)Nc2cccc(-c3cccc(-c4nc5ccc(C(F)(F)F)cc5[nH]4)c3)c2)cn1", "note": "[TCMDC-136828]", "% Inhibition": 75.79}
{"compound": "CC(=O)N(C)C1CCN(Cc2ccc(-c3ccc(-c4nc5ccc(F)cc5[nH]4)s3)cc2)C1", "note": "(stereo not shown) [TCMDC-133895]", "% Inhibition": -2.042}
{"compound": "COc1cccc(C(NC(=O)c2ccccc2)c2ccc3cccnc3c2O)c1", "note": "(stereo not drawn) [TCMDC-125755]", "% Inhibition": 75.54}
{"compound": "COCCNc1nc(N2CCC(CNC(=O)c3ccc(-c4ccc(C(=O)N(C)C)cc4C)cc3)CC2)nc2cc(OC)c(OC)cc12", "note": "[TCMDC-138729]", "% Inhibition": 5.197}
{"compound": "O=C(/C=C/c1ccc(Cl)c(Cl)c1)N1CCC(CN2C3CCC2CC(c2c[nH]c4ccccc24)C3)CC1", "note": "(stereo not drawn) [TCMDC-139814]", "% Inhibition": 116.4}
{"compound": "c1ccc(CN2CCc3cc4nccc(N5CCNCC5)c4cc32)cc1", "note": "[TCMDC-140118]", "% Inhibition": -20.01}
{"compound": "COc1cc(-c2cc(-c3ccc(S(C)(=O)=O)cc3)cnc2N)ccc1O", "note": "[TCMDC-133343]", "% Inhibition": 105.4}
{"compound": "CC1CN(c2ccc3[nH]cc(Sc4ccc(-c5cccs5)cc4)c3c2)CC(C)N1", "note": "(stereo not shown) [TCMDC-136644]", "% Inhibition": -55.49}
{"compound": "FC(F)(F)COc1ccc(CNCCCCCCNCc2ccc(OCC(F)(F)F)c3ccccc23)c2ccccc12", "note": "[TCMDC-137853]", "% Inhibition": 131}
{"compound": "O=C(Nc1ccccc1Cl)c1cc2ccccc2cc1O", "note": "[TCMDC-123494]", "% Inhibition": 9.579}
{"compound": "CNc1ccc(CNCc2cccc(-c3ccc(-c4nc5c(C)cccc5[nH]4)cc3)c2)cc1", "note": "[TCMDC-132979]", "% Inhibition": -24.36}
{"compound": "NC(N)=Nc1nc(-c2cccc(NC(=O)CCCCCCCON3C(N)=NC(N)=NC34CCCCC4)c2)cs1", "note": "[TCMDC-140420]", "% Inhibition": -29.14}
{"compound": "Cc1[nH]c(C)c(-c2ccc(OCc3ccc(F)cc3)cc2)c(=O)c1Cl", "note": "[TCMDC-132415]", "% Inhibition": 7.51}
{"compound": "CC(=O)NCCNc1cc(N2CCc3ncnc(Nc4ccc(OCc5c(F)cccc5F)c(Cl)c4)c3C2)ncn1", "note": "[TCMDC-135455]", "% Inhibition": 38.09}
{"compound": "CC(C)COc1ccc(Cl)cc1Cc1nc(-c2nc3ccc(CN4CCN(C)CC4)cc3[nH]2)co1", "note": "[TCMDC-136812]", "% Inhibition": 12.89}
{"compound": "COc1cc(Cc2cnc(N)nc2N)c2c(c1OC)OC(C)C=C2", "note": "(stereo not drawn) [TCMDC-137896]", "% Inhibition": 4.903}
{"compound": "CC(CN1CCN(C)CC1)C(=O)Nc1ccc(-c2csc(-c3nc4ccccc4[nH]3)c2)cc1", "note": "(stereo not shown) [TCMDC-132391]", "% Inhibition": 31.65}
{"compound": "Oc1ccc(Nc2nc(NCc3ccccc3)c3ccccc3n2)cc1", "note": "[TCMDC-125641]", "% Inhibition": -47.6}
{"compound": "CCN(CC)CCN(Cc1ccc(-c2ccc(C(F)(F)F)cc2)cc1)C(=O)Cn1c(CCc2cccc(F)c2F)nc(=O)c2cccnc21", "note": "[TCMDC-141013]", "% Inhibition": 97.72}
{"compound": "Cc1sc2nc(CSc3ccccc3)nc(N3CCN(CC(=O)NC4CC4)CC3)c2c1C", "note": "[TCMDC-125266]", "% Inhibition": 47.29}
{"compound": "CCOc1cc(Cc2cnc(N)nc2N)cc(OCC)c1O", "note": "[TCMDC-137181]", "% Inhibition": 40.77}
{"compound": "CC(C)(C)C(=O)Nc1ccc(N2CCN(C(c3ccccc3)c3ccccc3)CC2)c(Cl)c1", "note": "[TCMDC-133713]", "% Inhibition": 36.59}
{"compound": "O=C(NCC1CN(Cc2ccc(N3CCCC3)o2)CCCO1)c1ccc2c(c1)OCO2", "note": "(stereo not drawn) [TCMDC-134852]", "% Inhibition": -25.48}
{"compound": "O=C(Nc1ccc(Cl)cc1)c1ccc(S(=O)(=O)NCC2CCN(CC3CCCCC3)CC2)cc1", "note": "[TCMDC-132808]", "% Inhibition": 84.19}
